sEH activator – activators of human soluble epoxide hydrolase; purified human sEH enzymatic activity, activator screen; P34913; actives 0.04% (n = 91,000); activation, % at 2 µM; in the data active = activation above about 37%
Target sequence (P34913 whole entry, looked up): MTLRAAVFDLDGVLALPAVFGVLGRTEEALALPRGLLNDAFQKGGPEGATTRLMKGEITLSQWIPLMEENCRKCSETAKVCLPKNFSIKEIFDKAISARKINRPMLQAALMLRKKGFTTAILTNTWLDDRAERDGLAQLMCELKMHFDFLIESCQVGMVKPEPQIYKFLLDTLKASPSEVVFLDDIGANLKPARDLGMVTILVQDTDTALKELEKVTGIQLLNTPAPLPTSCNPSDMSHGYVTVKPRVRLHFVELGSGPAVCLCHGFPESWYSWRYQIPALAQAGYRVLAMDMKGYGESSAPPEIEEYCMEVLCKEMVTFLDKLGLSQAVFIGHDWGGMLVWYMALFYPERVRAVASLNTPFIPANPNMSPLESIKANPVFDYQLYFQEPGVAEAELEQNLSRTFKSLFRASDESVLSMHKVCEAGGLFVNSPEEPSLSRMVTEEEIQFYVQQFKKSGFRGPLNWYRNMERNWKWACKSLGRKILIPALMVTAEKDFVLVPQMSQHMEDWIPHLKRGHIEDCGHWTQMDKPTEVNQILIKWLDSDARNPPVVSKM
Calb biofilm kill – kills Candida albicans biofilms; C. albicans biofilm + clotrimazole, Alamar Blue; inhibition, % at 6 µM; actives 0.14% (n = 85,000); AID 834;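 active = inhibition above 20%; inactive = inhibition below 20%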;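 also: preformed 24 hr biofilms exposed to compound for 48 hr; 0% = biofilm without compound and 100% = blank killed by clotrimazole plus chlorhexidine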
sEH inhibitor – blocks human soluble epoxide hydrolase activity; P34913; recombinant human sEH enzymatic activity assay; actives 0.34% (n = 91,000); inhibition, % at 2 µM; in the data active = inhibition above about 80%
MRP reversal – reverses drug resistance mediated by MRP | actives 0.04% (n = 85,000) | H69AR cells + 2 uM doxorubicin, CellTiter-Glo, 72 h | AID 602 | differential viability (reversal), % at 10 µM;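 active = viability drop by adding the cancer drug above about 55%, with treated viability meeting a 40% cutoff, limit read from the data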;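 also: viability without doxorubicin minus viability with 2 µM doxorubicin for each compound; larger differential means the compound sensitizes cells more to doxorubicin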
MRP-1 activ – activates MRP-1 | H69AR cells + doxorubicin, viability rescue, CellTiter-Glo | viability increase, % at 10 µM | actives 0.61% (n = 140,000) | AID 799;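 active = viability gain under doxorubicin at or above a set limit, the compound median plus 3 SD, cut at about 4.7% in these data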;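 also: MRP-1 overexpressing cells given doxorubicin 25 µM after compound pretreatment; 18-22 h compound pretreatment then 72 h with doxorubicin before readout; 0% = doxorubicin-only wells and 100% = vehicle-treated cells without doxorubicin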
An asterisk follows results filed as active; x = no result given. An excerpt weighted towards active compounds, which were near 0.87% of everything screened.

SMILES | sEH activator | Calb biofilm kill | sEH inhibitor | MRP reversal | MRP-1 activ
O=C(Nc1ccccc1)Nc1ccc(S(=O)(=O)N2CCCCC2)cc1 | -92 | 1 | 92* | -48 | -2
CCc1ccc2nc(N3C(=O)c4oc5ccccc5c(=O)c4C3c3ccc(OC)c(OC)c3)sc2c1 (stereo not given) | x | x | x | x | -4
Cc1cc(=O)oc2cc(OCC(=O)Nc3cccc(S(=O)(=O)N(C)C)c3)ccc12 | x | x | x | x | -2
COc1ccc(N2C(=O)CC(N3CCC(O)(c4cccc(C(F)(F)F)c4)CC3)C2=O)cc1 (stereo not given) | -6 | x | 8 | x | 6.5*
CCOc1ccc(-c2nc(C#N)c(N3CCN(C)CC3)o2)cc1 | 15 | -9 | -12 | 12 | 1
Cc1onc(-c2ccccc2)c1C(=O)OCC(=O)Nc1ccc2c(c1)OCO2 | -14 | 0 | 14 | 13 | 2
CCOC(=O)c1c(-c2cccc([N+](=O)[O-])c2)csc1NC(=O)C1CCCCC1 | x | x | x | x | 9.4*
COc1ccc(CC(=O)Nc2nc(-c3cccc([N+](=O)[O-])c3)cs2)cc1 | x | x | x | x | 2
Cc1ccc(NC(=O)CSc2nnc(-c3cccs3)n2Cc2ccco2)cc1 | 1 | 7 | 0 | 13 | 6.1*
COc1ccc(C2=NN(C(C#N)c3ccc(OC)cc3)C(c3ccccc3)C2)cc1 (stereo not given) | x | x | x | x | -3
CCCCC1(CC(=O)OCC)C(=O)N(c2ccccc2)N(c2ccccc2)C1=O | x | x | x | x | -2
CC1CCc2c(C(=O)OCC(=O)Nc3cccc(S(=O)(=O)N4CCCCCC4)c3)csc2C1 (stereo not given) | x | x | x | x | 5.1*
C/C(=N\NC(=O)c1ccccc1)c1ccc(-n2ccnc2)cc1 | x | x | x | x | 0
CCOc1ccc(NC(=S)N2CCC(N(C)CCN3CCOCC3)CC2)cc1 | x | x | x | x | -1
CCOc1ccc(-c2cc(C(=O)NCC3CCCO3)c3ccccc3n2)cc1 (stereo not given) | x | x | x | x | -1
COC(=O)CCc1c(C)[nH]c(C(=O)OCc2ccccc2)c1C | 5 | 7 | 0 | -4 | 5.1*
O=C1C(Cc2cccc([N+](=O)[O-])c2)SC(=Nc2ccccc2)N1c1ccccc1 (stereo not given) | x | x | x | x | 6.4*
N#Cc1ccc(-c2csc(NC(=O)c3ccc(S(=O)(=O)N4CCc5ccccc5C4)cc3)n2)cc1 | x | x | x | x | -2
Cn1nc(C(F)(F)F)c2cc(NC(=O)OCc3ccc(C(C)(C)C)cc3)sc21 | 13 | 1 | -14 | 22 | 7.1*
c1ccc(CSc2ccc(-c3ccco3)nn2)cc1 | x | x | x | x | 2
CCCCCc1ccc(CC(=O)Nn2c(C)nc3ccccc3c2=O)cc1 | 17 | 0 | -17 | 2 | 0
O=C(NCc1ccccc1Cl)c1ccc(Cn2cc(C(F)(F)F)ccc2=O)cc1 | -88 | x | 88* | x | -1
O=C(CSc1nc2c(c(=O)n1-c1ccc(Br)cc1)SCC2)Nc1nccs1 | 47* | 3 | -45 | -6 | 0
COc1ccccc1NS(=O)(=O)c1cc(NC(=O)c2ccc(Cl)nc2)ccc1Cl | x | x | x | x | -3
Cc1ccc(-n2c(C)nnc2SCC(=O)Nc2ccccc2)cc1 | 1 | 0 | -1 | 8 | 5.9*
SMILES | sEH activator | Calb biofilm kill | sEH inhibitor | MRP reversal | MRP-1 activ
CC(C)Oc1ccc(-c2nn(-c3ccccc3)cc2/C=c2\sc3ncnn3c2=O)cc1 | -4 | -3 | 1 | -7 | 5.8*
N#Cc1c(N)n(CCOC(=O)c2cccc(Br)c2)c2nc3ccccc3nc12 | -2 | -1 | 4 | 6 | 5.7*
CCOC(=O)c1sc(-c2ccc(OC)cc2)cc1NC(C)=O | x | x | x | x | 3
COCCN(C(=O)Cc1cccs1)c1nnc(-c2cccnc2)s1 | -20 | 7 | 20 | -1 | -1
CCOC(=O)c1c(-c2cccc([N+](=O)[O-])c2)csc1NC(=O)C1CC1 | -15 | x | 17 | x | -2
C=CCc1c(C)nc(C)nc1N/N=C/c1ccccc1 | -7 | 3 | 6 | 15 | 0
COC(=O)c1ccccc1NC(=O)c1cccs1 | 1 | -1 | 2 | 56* | -1
CCOC(=O)c1sc(NC(=O)c2ccccc2)cc1C | -61 | x | 62 | x | -1
CC(=O)Nc1ccc(-n2c(C)nc(=O)c(-c3ccccc3)c2C)cc1 | -14 | 2 | 14 | -8 | 11*
CCOc1cc(CNCc2ccncc2)cc(Cl)c1OC | x | x | x | x | -1
O=C(CN1C(=O)c2ccccc2S1(=O)=O)Nc1ccc(S(=O)(=O)N2CCCCC2)cc1 | -83 | 8 | 83* | -4 | 0
NS(=O)(=O)c1ccc(CCNC(=O)Nc2ccc(Cl)c(Cl)c2)cc1 | -64 | -2 | 64 | -16 | -2
CC1(C)CC(=O)c2c(O)cc(OCc3ccc(Br)cc3)cc2O1 | 15 | -5 | -12 | -6 | 4
C=CCc1c(C)nc(-c2ccccc2)nc1N/N=C/c1ccccc1 | x | x | x | x | 8.5*
Cn1c(=O)c2c(nc(CN3CCN(Cc4ccccc4)CC3)n2Cc2ccccc2)n(C)c1=O | x | 20* | x | 1 | -2
